Out of some 48,000 compounds screened, about 13,000 (27%) showed an effect of 50% or more. The list shows a part of the results.

This assay relates to Wolbachia pipientis. Put plainly: Anti-Wolbachia Cell-Based Screen. The format is functional. Also on record: scale not given: in the data most compounds retested in dose-response had high values. The following applies: 5 µM.
Turning to `CCCN1CCCN(C(=O)c2ccc(Oc3cccnc3)cc2)CC1`, the “Percent Effect” value is on record as 1.766%.

As to `CC(C(=O)N1CCC(Nc2cccnn2)CC1)n1ccnc1` (stereo not drawn), the “Percent Effect” value is recorded as 3.754%.

On to `CCCN1CC2(CCN(c3cc(C4CC4)ncn3)CC2)CC1C(=O)O` (stereo not drawn), for which the “Percent Effect” value is on record as -4.033%.

Take `NC(=O)[C@@H]1Cc2ccccc2CN1CCc1cccs1`: the “Percent Effect” value is reported as -22.09%.

Take `Cc1csc(C(=O)N2CCC3(CC(N(C)c4ccncn4)C3)C2)c1` (stereo not drawn): the “Percent Effect” value was determined as 119.5%.

As to `O=C1Nc2ccccc2CNC12CCN(CC1CC1)CC2`, the “Percent Effect” value is reported as 106.1%.

On to `CC(=O)N1CCN(C(=O)CCNc2snc(Cl)c2C#N)CC1`, for which the “Percent Effect” value was -5.282%.

Regarding `Cc1nc(C)n(CC2CCCCN2CCCS(C)(=O)=O)n1` (stereo not drawn), the “Percent Effect” value is 12.99%.

With `CCOc1cccc2c1OCC(C(=O)NS(=O)(=O)c1ccc(Cl)cc1)=C2`, the “Percent Effect” value was determined as -2.637%.

For the compound `CC(C)CNC(=O)[C@H]1CCS(=O)(=O)[C@@H]2CN(Cc3ccc(Cl)cc3)C[C@H]12.O=C(O)C(F)(F)F`, the “Percent Effect” value is given as 20.84%.

Consider `Cc1nc(-c2ccco2)ccc1C(=O)N1CCc2nnc(N)cc2C1`, for which the “Percent Effect” value is -5.155%.

As to `N#Cc1ccc(CNC(=O)NC2CCN(CC(F)(F)F)C2)cc1` (stereo not drawn), the “Percent Effect” value is on record as 9.13%.

With `Cc1ccc(N[C@@H]2CN(Cc3cc(C)on3)C[C@@H]3CCCO[C@@H]32)nn1.O=C(O)C(F)(F)F.O=C(O)C(F)(F)F`, the “Percent Effect” value is listed as 92.65%.

In the case of `O=C1CCC(C(=O)NCCOc2cccc(Cl)c2Cl)CN1` (stereo not drawn), the “Percent Effect” value is given as -0.2416%.

`O=C(c1ccsc1)N1CCN(CC(O)c2cccc(F)c2)CC1` (stereo not drawn): the “Percent Effect” value is on record as 8.058%.

As for `CCOc1ccc2ccccc2c1CNCC1CCNCC1.Cl.Cl`, the “Percent Effect” value was 8.229%.

As to `Cc1nsc(NCc2ccc(CS(=O)(=O)NC(C)C)cc2)n1`, the “Percent Effect” value amounted to -12.57%.

In the case of `O=C(Cn1nc2c(cc1=O)CCCC2)NC(C(=O)O)c1ccccc1` (stereo not drawn), the “Percent Effect” value was found to be 110.7%.

As for `CNc1ccnc(N2C[C@@H](C)[C@](O)(C3CCC3)C2)n1`, the “Percent Effect” value is reported as -0.8884%.

On to `CCN(CC)Cc1cc(=O)n2c(n1)CN(S(=O)(=O)C1CC1)CCC2.O=C(O)C(F)(F)F`, for which the “Percent Effect” value stood at 115.6%.

For `CCn1cc(NC(=O)NC2CCCc3c2cnn3CCO)cn1` (stereo not drawn), the “Percent Effect” value is listed as 0.905%.

For `COc1ccncc1NC(=O)C1(c2ccccc2)CC1`, the “Percent Effect” value is -4.467%.

With `OC(CN1CCC(c2ccn[nH]2)CC1)c1ccc(F)cc1F` (stereo not drawn), the “Percent Effect” value turned out to be 102.6%.

Consider `Cc1cc(C(=O)N2CCCC(N3CCNC3=O)C2)nn1C(C)(C)C` (stereo not drawn), for which the “Percent Effect” value is listed as -5.29%.

With `Cc1cnc(NCc2csc(C(C)C)n2)nc1-c1cnn(C)c1`, the “Percent Effect” value was 93.26%.

On to `CN1CCC(O)(CNCc2ccc(F)c(C(F)(F)F)c2)CC1`, for which the “Percent Effect” value is -14.25%.

With `CCS(=O)(=O)N1CC(=O)N(Cc2ccccc2OC)CC(O)C1` (stereo not drawn), the “Percent Effect” value is given as 89.74%.

On to `CCC(=O)N(C)C1CCN(Cc2ncc(C)c(OC)c2C)CC1`, for which the “Percent Effect” value stood at 9.191%.

`Cc1ccc(S(C)(=O)=O)cc1C(=O)N1CCCC(n2cncn2)C1` (stereo not drawn): the “Percent Effect” value worked out at 123.8%.

For the compound `Cn1cc(N2C(=O)CC[C@@H]3[C@H]2CCN3Cc2cccc(C#N)c2)cn1.O=C(O)C(F)(F)F.O=C(O)C(F)(F)F`, the “Percent Effect” value was 96.87%.

As to `O=C(C1CCCN1c1ncnc2ccsc12)N1CCSCC1` (stereo not drawn), the “Percent Effect” value is -9.281%.

Take `COCCN1CCCC2(CCN(c3nc(C)nc4ccsc34)C2)C1=O` (stereo not drawn): the “Percent Effect” value is -7.564%.

`Cc1ccccc1C(=O)N1CCC2(CCC(C(=O)NCC3CC3)O2)CC1` (stereo not drawn): the “Percent Effect” value is 104%.

Consider `O=C(C1CCC1)N1CCC(=O)N(C2CC2)Cc2cc(F)ccc21`, for which the “Percent Effect” value is 89.78%.

As to `CC1CN(CC2CCCC2)CCN1c1ccc2nncn2n1` (stereo not drawn), the “Percent Effect” value is recorded as -0.9162%.

On to `CN(CCCc1n[nH]c(N)c1C#N)C(=O)NC1CC1`, for which the “Percent Effect” value is given as 0.449%.

As for `CCCc1nnsc1C(=O)NCC1CCN(S(C)(=O)=O)CC1`, the “Percent Effect” value stood at -2.324%.

On to `Brc1ccc(C2(NCc3noc(C4CC4)n3)CCC2)cc1`, for which the “Percent Effect” value is given as 4.263%.

As for `CCC(C)NC(=O)CN1CCOCC1` (stereo not drawn), the “Percent Effect” value is 4.194%.

As for `CC(CO)Nc1ccc(-c2nc(Cc3ccc(F)cc3)no2)cn1` (stereo not drawn), the “Percent Effect” value worked out at -69.59%.

As for `Cc1cc(C)c(CNC(=O)N2CCC(N3CCCC3)CC2)c(=O)[nH]1`, the “Percent Effect” value came out at 3.168%.

Turning to `Cn1cccc1CNC(=O)CCCc1nnc2ccccn12`, the “Percent Effect” value is 14.24%.

Take `CSCC(C)(O)CNc1cccc(F)c1C(C)=O` (stereo not drawn): the “Percent Effect” value is listed as 5.644%.

As for `COC(=O)c1sccc1S(=O)(=O)N1CCC(Oc2cccnn2)CC1`, the “Percent Effect” value is 13.23%.

`CCCn1[nH]cc/c1=N\C(=O)CN1CCC[C@H]1CO`: the “Percent Effect” value is on record as 0.9827%.

As to `Cn1c(CN2CCOC[C@H]2c2nc(C(C)(C)C)co2)nc2ccccc21`, the “Percent Effect” value is reported as -2.257%.

As to `Cc1cc(NC(=O)C(C)Nc2ccn(Cc3ccccn3)n2)on1` (stereo not drawn), the “Percent Effect” value is given as -74.41%.

Turning to `O=C(CNC(=O)N1CCc2c([nH]c3ccc(Cl)cc23)C1)N1CCOCC1`, the “Percent Effect” value is reported as 10.93%.

The record behind these values is ChEMBL document CHEMBL3988442, “University of Dundee, Small-Polar-MMV Screening Library” (2021).
